Screen size: about 2,400 compounds; about 360 (15%) were called active. These entries were drawn from the full list. Potency and affinity values are given separately. A number with no mark means an inactive call.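 How the source made its calls: active means viability falls under 70% at one or more tested concentrations, taken as toxicity; inactive means viability stays over 70% at every dose.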

Here are results for 58 compounds from PubChem BioAssay AID624300 (Southern Research Specialized Biocontainment Screening …, 2012).

A short description of this assay: HeLa cell cytotoxicity, dose response, cytotoxicity control for MgcRacGAP inhibitor project (AID 624300).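 Further: 100% = median of untreated control wells on the same plate.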 To be noted: CellTiter-Glo luminescence, 24 h; series mostly up to 100 µM; viability: at the top concentration. On the technique in general: ATP-based viability assays read luminescence as a measure of living cells.
One may read the viability as a read-out of living cells in per cent, often relative to untreated cells. Turning to `CN(C)/N=C/c1ccc(N2CCOCC2)cc1`, the “viability” value is 99.3%.

Turning to `Cn1c(N2CCOCC2)c(/C=N/O)c2ccccc21`, the “viability” value is 95.4%. The result for `COc1ccc(NC(=S)NNS(=O)(=O)c2ccc3ccccc3c2)c(OC)c1` reads 103%. On to `O=C(NC(=S)N1CCN(c2ccc(O)cc2)CC1)c1ccco1`, for which the “viability” value was 98.4%. The result for `COc1cccc(N2CC(C(=O)Oc3ccc4ccccc4c3)CC2=O)c1` (stereo not drawn) reads 102%; that for `COc1ccc(Cn2nnnc2C(c2cccnc2)N2CCN(c3ccc(O)cc3)CC2)cc1` (stereo not drawn), 94.8%; that for `CC1(C)CC(=O)C(C=Nc2ccc(O)cc2)=C(O)C1`, 102%. The result for `CC1(C)CC(=O)C=C(Nc2ccc(O)cc2)C1` reads 100%; that for `Cc1ccc(/C=N/Nc2ccc(Cl)c(C(=O)O)c2)s1`, 97.3%; that for `CCN(CC(=O)Nc1ccc(S(=O)(=O)N2CCCC2)cc1)CC(=O)Nc1cccc(OC)c1`, 98.4%.

Regarding `Nc1cc(SCc2ccc([N+](=O)[O-])cc2)ncn1`, the “viability” value is 98.7%.

Consider `O=[N+]([O-])c1ccc(Oc2cccc3cccnc23)c([N+](=O)[O-])c1`, for which the “viability” value is 100%. Next, `Cc1ccc(S(=O)(=O)Oc2ccc(/C=C3/C(=N)N4C(=NC3=O)SN=C4S(C)(=O)=O)cc2)cc1`: 106%; `COc1cc2nc(=S)n(CCCN3CCOCC3)c(N)c2cc1OC`: 98.3%. Next, `CC(Oc1ccc(Cl)cc1Cl)C(=O)Nc1ccc(O)cc1` (stereo not drawn): 113%; `COc1cccc(CNc2ccc3c(c2)ncn3C)c1OC`: 96.4%.

With `COc1cccc(CNc2ccc(N3CCCCC3)cc2)c1OC`, the “viability” value was 91.9%.

On to `Oc1ccc(NCc2ccccc2OCc2ccccc2F)cc1`, for which the “viability” value was 108%.

As for `O=C(c1c(Cl)cccc1Cl)N1CCN(c2cccc3[nH]ccc23)CC1`, the “viability” value was 85.3%. The result for `COc1ccc(N2CCC(CNC(=S)Nc3cccc(C)c3)C2)cc1` (stereo not drawn) reads 81.7%. The result for `Cc1nc2ccccc2n2c(O)c(CC(=O)O)cc12` reads 101%; that for `Clc1cc(Cl)c(OCCCCn2cncn2)c(Cl)c1`, 93.2%. Next, `COc1cc(/C=N\N=C2/SC(CC(=O)O)C(=O)N2c2ccc(O)cc2)ccc1O` (stereo not drawn): 108%; `CCN(CC)c1ccc(S(=O)(=O)N2CCOCC2)cc1NC(=O)COC(=O)/C=C/c1ccc(O)c(OC)c1`: 91%.

On to `CCN(CC)S(=O)(=O)c1ccc(C)c(NC(=O)CN2CCN(Cc3ccccc3)CC2)c1`, for which the “viability” value was 95.8%.

Consider `CCn1cnc2cc(NCc3ccc(OC)cc3)ccc21`, for which the “viability” value is 98.5%. The result for `COc1ccc2c(c1)-c1nc(/N=C/c3ccccc3O)sc1CC2` reads 111%; that for `Cn1cccc1/C=N/N1CCN(c2ccccc2)CC1`, 104%. The result for `Cc1cc(C)n(CCC(=O)N/N=C/c2ccc(O)cc2)n1` reads 96.2%; that for `Cc1cc(=O)[nH]c(N/N=C/c2ccc(O)c(O)c2)n1`, 101%; that for `COc1cc(/C=N/Nc2cccc3cccnc23)cc(OC)c1O`, 95.5%. Regarding `COc1cc(/C=N/NC(=O)c2nc(C)cc(C)n2)ccc1O`, the “viability” value was 105%. The result for `COc1cc(/C=C/C(=O)OCC(=O)N2CCCc3ccccc32)ccc1O` reads 97.4%; that for `COc1cc(/C=C/C(=O)OCC(=O)NC(=O)NC(C)(C)C)ccc1O`, 88.8%.

Turning to `COc1cc(/C=C/C(=O)OCC(=O)NC2CCS(=O)(=O)C2)ccc1O` (stereo not drawn), the “viability” value was 109%. Next, `COc1ccc(N2CCN(C(c3cccs3)C(C)NC(=O)c3ccco3)CC2)cc1` (stereo not drawn): 94.4%; `O=C1NN(c2ccc(Br)cc2)C(=O)/C1=C\c1ccc(O)cc1O`: 87.2%. The result for `O=C1NN(c2ccccc2)C(=O)C1=Cc1ccccc1O` reads 104%. The result for `C(=N\N1CCOCC1)/c1nc(-c2ccccc2)n2ccccc12` reads 101%; that for `COc1cc(OC)cc(C(=O)N2CCN(Cc3ccccc3Br)CC2)c1`, 86.6%; that for `COc1cc(/C=N/NC(=O)CCN2CCCCC2)ccc1O`, 101%. `COc1cc(/C=N/Nc2ccccn2)cc(OC)c1O`: the “viability” value is 91.8%. The result for `COc1ccc2c(/C=N/Nc3ccc(C(=O)O)cc3)c[nH]c2c1` reads 102%; that for `COc1ccc2nc(C)cc(SCC(=O)N/N=C/c3ccc(O)c(O)c3)c2c1`, 97.9%; that for `COc1ccc2c(c1)-c1nc(/N=C/c3cccc(OC)c3O)sc1CC2`, 112%. Next, `CN1CCCCCC1=Nc1ccccc1C#N`: 92.2%; `CCn1c(C)nc2cc(C(=O)N/N=C/c3cccc(O)c3O)ccc21`: 108%; `O=c1/c(=C/c2ccc(O)cc2)sc2n1CCCN=2`: 102%. As to `Cc1c(N=Nc2ccc(O)cc2)c(=O)n(-c2ccccc2)n1C`, the “viability” value was 103%. Consider `Oc1ccc(Nc2ccnc3cc(Cl)ccc23)cc1`, for which the “viability” value was 95.1%. Next, `NC(=S)NNc1ccnc2cc(Cl)ccc12`: 88%; `Cc1ccc(NCc2ccco2)cc1C`: 105%; `COc1cc(/C=N/NC(=O)CCC(=O)Nc2ccc(F)cc2)ccc1O`: 103%. The result for `CN(C)c1ccc(N/C=C/C(=O)C(C)(C)C)cc1` reads 96.1%. As for `COc1cc(/C=N/N=C(\N)c2nonc2N)ccc1O`, the “viability” value is 91.8%. The result for `CNc1nnc(-c2ccc(N(C)C)cc2)s1` reads 106%; that for `CCN(CC)c1ccc(N=Cc2c(C)[nH]c3ccccc23)cc1`, 87.1%; that for `COCCNCC(=O)Nc1ccc(C)c(S(=O)(=O)N2CCCCC2)c1`, 101%.
